In PubChem BioAssay AID504375 (National Center for Advancing Translational Sciences (NCATS), 2011):
About 25 (2%) of roughly 1,600 compounds were called active. About 7% were inconclusive and are not listed. The call rests on the fitted dose curve; in most records, active means well fitted inhibition curve with a large enough effect; inconclusive means small, poorly fitted or top-dose-only effect, or effect the other way; inactive means no such curve, though single readings can be large or run the other way. The list comes from a sample in which actives are over-represented; it also holds similar structures and randomly drawn compounds. Entries that show only a call come without a potency.
Potency means the concentration at half of the fitted maximal effect.

What follows are compounds tested against Runt-related transcription factor 1 (Homo sapiens) + Core-binding factor subunit beta (Homo sapiens) (UniProt Q01196+Q13951) (assay: qHTS Assay for Compounds Blocking the Interaction Between CBF-beta and RUNX1 for the Treatment of Acute Myeloid Leukemia: Hit Validation with Orthogonal Assay). Settings: CBFbeta-RUNX1 binding orthogonal assay, biochemical; series mostly up to 41 µM.
Sequence of Runt-related transcription factor 1 (Homo sapiens) + Core-binding factor subunit beta (Homo sapiens) (Q01196 whole entry, looked up): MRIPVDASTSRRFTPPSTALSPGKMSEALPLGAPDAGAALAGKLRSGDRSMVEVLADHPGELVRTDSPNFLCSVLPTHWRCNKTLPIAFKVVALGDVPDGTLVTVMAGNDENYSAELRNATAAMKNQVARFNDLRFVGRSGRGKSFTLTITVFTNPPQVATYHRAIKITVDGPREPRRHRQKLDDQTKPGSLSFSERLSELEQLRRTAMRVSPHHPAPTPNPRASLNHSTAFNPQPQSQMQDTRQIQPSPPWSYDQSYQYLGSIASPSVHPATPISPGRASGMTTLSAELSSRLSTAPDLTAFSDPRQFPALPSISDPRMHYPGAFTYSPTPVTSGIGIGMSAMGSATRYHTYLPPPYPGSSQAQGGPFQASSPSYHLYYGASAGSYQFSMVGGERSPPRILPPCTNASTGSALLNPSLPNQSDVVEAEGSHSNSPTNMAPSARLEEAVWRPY
Sequence of Runt-related transcription factor 1 (Homo sapiens) + Core-binding factor subunit beta (Homo sapiens) (Q13951 whole entry, looked up): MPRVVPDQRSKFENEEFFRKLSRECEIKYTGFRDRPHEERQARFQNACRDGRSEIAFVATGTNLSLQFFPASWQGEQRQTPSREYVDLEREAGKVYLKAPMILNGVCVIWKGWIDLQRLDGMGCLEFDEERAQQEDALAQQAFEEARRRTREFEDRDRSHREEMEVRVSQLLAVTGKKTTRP
In short: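 This is an orthogonal TR-FRET assay. His6-CBF-beta and biotin-RUNX1 (30 nM each) were preincubated with compound for 30 min, then Tb-anti-His antibody (0.44 ng) and streptavidin-XL665 (5 nM) were added. The signal was read after 90 min.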
`CC(=O)Nc1ccc(Nc2cc(C(C)C)nc3c(-c4ccccc4)c(C)nn23)cc1` was tested, and the Potency was “inactive”.
With `COc1ccccc1OCc1ccc(C(=O)NN)o1` the Potency was “inactive”.
`CN1c2ccccc2C(=O)/C(=C\Nc2ccc(F)cc2)S1(=O)=O` was tested, and the Potency was “inactive”.
For `Cc1nn(Cc2ccccc2)c(C)c1/C=N/NC(=O)c1ccncc1`, the Potency was “inactive”.
`CCCCCNc1nc2sc3c(c2c(=O)n1-c1cccc(Cl)c1)CCN(C)C3` was tested, and the Potency was “inactive”.
For `O=C(NN1C(=O)C2CCCCC2C1=O)c1ccco1` (centres undefined), the Potency was “inactive”.
For `CC(C)c1nc2oc3c(N(C)CCO)ncnc3c2c2c1CCC2`, the Potency was “inactive”.
`CC(C)(C)OC(=O)N1CCCN(C(=O)Nc2ccc(C(F)(F)F)cc2)CC1` was tested, and the Potency was “inactive”.
For `O=C(O[C@@H]1OC2COC(=O)c3cc(O)c(O)c(O)c3-c3c(cc(O)c(O)c3O)C(=O)O[C@@H]([C@H]1O)[C@@H]2O)c1cc(O)c(O)c(O)c1`, the Potency was 891 nM (active).
With `Cc1cc(NC(=O)CN2CCOCC2)n(-c2ccccc2)n1` the Potency was “inactive”.
`CCN(CC)S(=O)(=O)c1ccc(/C=C/C(=O)Nc2ccc(N3CCOCC3)cc2)cc1` was tested, and the Potency was “inactive”.
For `COc1ccc(/C=C/C(=O)Oc2cc(O)cc(O)c2)cc1`, the Potency was “inactive”.
`Cc1cc(-c2ccccc2C(=O)Nc2ccccc2O)on1` was tested, and the Potency was “inactive”.
In the case of `Cc1onc(-c2ccccc2)c1C(=O)NNC(=S)NC(=O)c1ccc2c(c1)OCO2`, the Potency is reported as “inactive”.
For `COC(=O)[C@@H](NC(=O)NC1CCCCC1C)C(C)C` (some centres undefined), the Potency was “inactive”.
`c1ccc(N2CCOCCOCCOCCOCC2)cc1` was tested, and the Potency was “inactive”.
`Cc1ccccc1NC(=S)Nc1ccccn1` was tested, and the Potency was “inactive”.
With `Cc1ccc(-n2ncc(-c3nn[nH]n3)c2N)cc1` the Potency was “inactive”.
With `O=C(NC(=S)Nc1ccccc1N1CCCC1)c1ccco1` the Potency was “inactive”.
For `O=C(O)c1ccccc1Sc1ccccc1S(=O)(=O)NC1CCCCC1`, the Potency was “inactive”.
With `NCCc1ccc(O)c(O)c1` the Potency was “inactive”.
With `COc1ccccc1N1C(=O)[C@@H]2[C@H](C1=O)[C@H](C(=O)c1ccc(OC(C)=O)cc1)N1N=CC=C[C@@H]21` the Potency was “inactive”.
With `Cc1nn(C)c(Sc2ccccn2)c1[N+](=O)[O-]` the Potency was “inactive”.
In the case of `CN(C(=O)C(Cl)Cl)C1CC2C=CC1C2` (centres undefined), the Potency is reported as “inactive”.
`CCCCCc1ccc(S(=O)(=O)Nc2cc(C)ccn2)cc1` was tested, and the Potency was “inactive”.
`CCC12CCCN3CCc4c(n(c5ccccc45)C(O)(C(=O)OC)C1)C32` (centres undefined) was tested, and the Potency was “inactive”.
With `Oc1cccc(O)c1O` the Potency was 888 nM (active).
In the case of `Cc1[nH]c(=O)[nH]c1C(=O)CCCCC(=O)OCC(=O)Nc1ccccn1`, the Potency is reported as 44.7 nM (active).
In the case of `CN1C2CCC1CC(NC(=O)c1ccc(Cl)cc1)C2` (centres undefined), the Potency is reported as “inactive”.
For `CCN(CC)S(=O)(=O)c1cccc(NC2=NCCCCC2)c1`, the Potency was “inactive”.
`CCN1C/C(=C/c2cccs2)c2nc3ccccc3c(C(=O)O)c2C1` was tested, and the Potency was “inactive”.
In the case of `O=C1c2ccccc2C(=O)N1/N=C/c1ccc(O)c(O)c1O`, the Potency is reported as 2820 nM (active).
For `O=C(O)C1CC(c2ccccc2)=Nc2ccccc2S1` (centres undefined), the Potency was “inactive”.
For `CC(C)(O)P(=O)(O)CCc1ccccc1`, the Potency was “inactive”.
In the case of `C/C(=N\NC(=O)c1cc(-c2cccc([N+](=O)[O-])c2)n[nH]1)c1ccc(F)cc1`, the Potency is reported as “inactive”.
In the case of `COc1cccc(/C=N/n2nnnc2N)c1`, the Potency is reported as “inactive”.
`COc1ccc(OS(=O)(=O)c2c(C)noc2C)cc1` was tested, and the Potency was “inactive”.
In the case of `Cc1nc([N+](=O)[O-])cn1C(C)C`, the Potency is reported as “inactive”.
`Cc1cc(C)c2c(N)c(-c3nnc(SCc4ccc(Cl)cc4)n3C)sc2n1` was tested, and the Potency was “inactive”.
In the case of `c1ccc(-c2ccc(C3=Nn4c(nnc4-c4cccs4)SC3)cc2)cc1`, the Potency is reported as “inactive”.
With `NC(Cc1ccc(O)c(O)c1)C(=O)O` (centres undefined) the Potency was 891 nM (active).
With `CCN(CC)c1ccc(/C=N/N2CCN(Cc3ccccc3Cl)CC2)c(O)c1` the Potency was “inactive”.
For `CC(=O)CCn1cc([N+](=O)[O-])nc1C`, the Potency was “inactive”.
In the case of `S=c1[nH]nc(-c2cccs2)n1C1CCCCC1`, the Potency is reported as “inactive”.
In the case of `O=C1OCC2OC(O)C(O)C(O)C2OC(=O)c2cc(O)c(O)c(O)c2-c2c(O)c(O)c3oc(=O)c4c(c(O)c(O)c5oc(=O)c2c3c54)-c2c1cc(O)c(O)c2O` (centres undefined), the Potency is reported as 398 nM (active).
In the case of `Cc1nn2c(NCCN(C)C)c3c(nc2c1-c1ccccc1)CCCC3`, the Potency is reported as “inactive”.
For `Cc1nn(C)c(=O)c(N)c1-c1cc(-c2ccc(Cl)c(Cl)c2)n[nH]1`, the Potency was “inactive”.
With `O=C(O)c1ccccc1C(=O)Nc1ccc(-n2ccc(C(F)(F)F)n2)cc1` the Potency was “inactive”.
In the case of `NC(=O)c1ccc(NC(=O)COC(=O)/C=C/c2ccc3c(c2)OCO3)cc1`, the Potency is reported as “inactive”.
For `c1ccc2oc(-c3ccn[nH]3)cc2c1`, the Potency was “inactive”.
`Nc1ccc(Oc2ccccc2F)nc1` was tested, and the Potency was “inactive”.
In the case of `CN(C)C(=S)Nc1ccc(Cl)cc1`, the Potency is reported as “inactive”.
For `Nc1c(Cl)ncnc1NCC(O)CO` (centres undefined), the Potency was “inactive”.
For `CC(C)(C)c1ccc(C(=O)Cn2nc(C(=O)O)c3ccccc3c2=O)cc1`, the Potency was “inactive”.
For `CCOC(=O)COc1nc2c(c(-c3ccco3)c1C#N)CCc1ccccc1-2`, the Potency was “inactive”.
With `CC1CC(C)(C)NC(=S)O1` (centres undefined) the Potency was “inactive”.
`COc1ccccc1/C=C/C=N/n1c(-c2ccccn2)n[nH]c1=S` was tested, and the Potency was “inactive”.
With `Cc1cc(C)c(OCC(=O)N(Cc2ccc(N(C)C)cc2)C2CCS(=O)(=O)C2)c(C)c1` (centres undefined) the Potency was “inactive”.
In the case of `CC(/C=N/n1c(-c2ccccn2)n[nH]c1=S)=C\c1ccccc1`, the Potency is reported as “inactive”.
With `CCCCc1c(C)nc(N2CCCC2)[nH]c1=O` the Potency was “inactive”.
In the case of `O=C(/C=C/c1ccc(O)c(O)c1)c1ccccc1O`, the Potency is reported as “inactive”.
With `CC(C)(C)c1ccc(C(=O)Nc2ccc(S(N)(=O)=O)cc2)cc1` the Potency was “inactive”.
For `Cc1ccc(Cl)cc1NC(=S)N(CCN(C)C)C(C)c1ccccn1` (centres undefined), the Potency was 1220 nM (active).
For `S=c1[nH]nc([C@@H]2C[C@H]2c2ccccc2)n1-c1ccccc1Cl`, the Potency was “inactive”.
In the case of `O=[N+]([O-])c1cc(Cl)cc(/C=N/NC(=S)Nc2ccc(S(=O)(=O)N3CCOCC3)cc2)c1O`, the Potency is reported as “inactive”.
`CC(=O)COc1nc2c(c(-c3ccco3)c1C#N)CCc1ccccc1-2` was tested, and the Potency was “inactive”.
`Cc1nc([N+](=O)[O-])cn1CC(O)c1ccccc1` (centres undefined) was tested, and the Potency was “inactive”.
For `CN(C)S(=O)(=O)c1ccc(Cl)c(NC(=O)CN2CCN(Cc3ccc4c(c3)OCO4)CC2)c1`, the Potency was “inactive”.
In the case of `CC(=O)N1CCCC1(C(=O)O)c1ccccc1` (centres undefined), the Potency is reported as “inactive”.
In the case of `Cc1nnc(NC(=O)c2ccccc2NC(=O)c2ccccc2)s1`, the Potency is reported as “inactive”.
With `CCSc1cc(Cl)nc(N)n1` the Potency was “inactive”.
For `Cn1nc(-c2ccccc2)cc1NS(=O)(=O)c1ccccc1`, the Potency was “inactive”.
In the case of `N[C@H](Cc1ccc(O)c(O)c1)C(=O)O`, the Potency is reported as 7080 nM (active).
For `Cc1onc(-c2ccccc2)c1C(=O)NC(=S)NNC(=O)c1ccco1`, the Potency was “inactive”.
